Compounds without any hit were thinned out: in the full panel of roughly 79,000, 15% have a hit. Calls of active or inactive are those of the source. Rule as the data show it: active = growth inhibition above about 70%; inactive = the rest.
How the values were obtained:
[1] = NCI Yeast Anticancer Drug Screen. Data for the rad52 strain (AID 147);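 also: 0% = growth of vehicle-treated control cultures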; details: S. cerevisiae rad52 mutant growth inhibition, stronger effect = higher value
Outline: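 Here a repair-compromised yeast strain receives each compound; its growth is then quantified and normalised to vehicle-only controls.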

[2] = NCI Yeast Anticancer Drug Screen. Data for the wt1 strain (AID 149);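 also: 0% = growth of vehicle-treated wt1 cultures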; details: S. cerevisiae wt1 strain (SPY 50644) growth inhibition, stronger effect = higher value
Outline: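 Using yeast strain wt1, compound-induced growth inhibition was determined against vehicle-treated cultures.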

[3] = NCI Yeast Anticancer Drug Screen. Data for the rad50EPP+ strain (AID 151);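 also: 0% = growth of vehicle-treated control cultures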; details: S. cerevisiae rad50 mutant strain, stronger effect = higher value
Outline: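 Read-out is yeast growth inhibition relative to vehicle; cells used were the rad50EPP+ strain.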

[4] = NCI Yeast Anticancer Drug Screen. Data for the mec2-1 strain (AID 157); details: S. cerevisiae mec2-1 strain, stronger effect = higher value
Outline: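 Using mec2-1 yeast: add compound, measure growth, express inhibition versus vehicle-treated cultures.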

[5] = NCI Yeast Anticancer Drug Screen. Data for the sgs1 mgt1 strain (AID 161);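 also: 0% = growth of cultures given vehicle only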; details: S. cerevisiae sgs1 mgt1 strain, stronger effect = higher value
Outline: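 This yeast growth screen uses a strain with defined DNA-repair lesions; compound-treated growth is compared with vehicle-treated growth.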

[6] = NCI Yeast Anticancer Drug Screen. Data for the CLN2oe strain (AID 163);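 also: 0% = growth of vehicle-only control cultures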; details: S. cerevisiae CLN2oe strain, stronger effect = higher value
Outline: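 Whole-cell yeast growth assay. A strain engineered for altered cell-cycle control received compound, and inhibition relative to vehicle-treated cultures was recorded.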

[7] = NCI Yeast Anticancer Drug Screen. Data for the cln2 rad14 strain (AID 165);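 also: 0% = growth equal to vehicle treated cultures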; details: S. cerevisiae cln2 rad14 strain, stronger effect = higher value
Outline: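 Yeast strain cln2 rad14, bearing defects in cell cycle control and DNA repair, serves as the test system; values reflect growth inhibition compared with vehicle.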

[8] = NCI Yeast Anticancer Drug Screen. Data for the bub3 strain (AID 167); details: S. cerevisiae bub3 mutant strain, stronger effect = higher value
Outline: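 Screening used yeast with an engineered genetic alteration affecting cell cycle control. Compound-exposed cultures were compared with vehicle cultures, and reduced growth was taken as inhibition.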

[9] = NCI Yeast Anticancer Drug Screen. Data for the wt2 strain (AID 169);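 also: 0% = growth of vehicle-treated yeast cultures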; details: S. cerevisiae wt2 strain growth inhibition, stronger effect = higher value
Outline: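 Treated yeast vs. vehicle-treated yeast: growth inhibition determined.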

[10] = NCI Yeast Anticancer Drug Screen. Data for the sgs1 strain (AID 173);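 also: 0% = growth of vehicle-only control cultures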; details: S. cerevisiae sgs1 mutant, stronger effect = higher value
Outline: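 A genetically defined yeast mutant is incubated with the test compound, and its growth is compared to that of the same strain given vehicle.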

[11] = NCI Yeast Anticancer Drug Screen. Data for the mlh1 rad18 strain (AID 175); details: S. cerevisiae mlh1 rad18 strain growth inhibition, stronger effect = higher value
Outline: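 Steps: expose repair-defective yeast to compound; measure growth; express inhibition against vehicle-treated controls.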

[12] = NCI Yeast Anticancer Drug Screen. Data for the rad18 strain (AID 177); details: S. cerevisiae rad18 mutant growth inhibition, stronger effect = higher value
Outline: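 Measured value is growth inhibition of a yeast strain bearing a DNA repair alteration, referenced to vehicle-treated cells.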

[13] = NCI Yeast Anticancer Drug Screen. Data for the rad50 strain (AID 155);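 also: 0% = growth of vehicle-only cultures of the same strain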; details: S. cerevisiae rad50 strain growth inhibition, stronger effect = higher value
Outline: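 Relative growth inhibition (compound vs vehicle) was measured in yeast with a defined repair-gene alteration.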

[14] = NCI Yeast Anticancer Drug Screen. Data for the rad14 strain (AID 159);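 also: 0% = growth of vehicle-treated control cultures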; details: S. cerevisiae rad14 strain growth inhibition, stronger effect = higher value
Outline: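 Screen for anticancer potential: a yeast strain altered in DNA damage repair is grown with compound, and reduced growth is quantified against vehicle controls.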

[15] = NCI Yeast Anticancer Drug Screen. Data for the mlh1 strain (AID 171);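 also: 0% = growth of vehicle-treated control cultures of the same strain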; details: S. cerevisiae mlh1 strain growth inhibition, stronger effect = higher value
Outline: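 A yeast strain with a defined genetic lesion serves as the test organism. Cultures receive compound or vehicle, and growth is measured.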

[16] = at 5.0 µM (retest, dose inferred, filed as 0.5)
[17] = at 50.0 µM (retest, dose inferred, filed as 5.0)

Measured: growth inhibition

CCCNCC(=O)O[C@]1(CC)C(=O)OCc2c1cc1n(c2=O)Cc2cc3ccccc3nc2-1
active: [1]; at 1.2 µM 80% | [1]; at 3.7 µM 90% | [1]; at 11.0 µM 94% | [1]; at 33.0 µM 95% | [1]; at 100.0 µM 96% | [2]; at 100.0 µM 85% | [3]; at 3.7 µM 72% | [3]; at 11.0 µM 81% | [3]; at 33.0 µM 89% | [3]; at 100.0 µM 93% | [4]; at 11.0 µM 75% | [4]; at 33.0 µM 90% | [4]; [17] 86% | [4]; at 50.0 µM 88.1% | [4]; at 100.0 µM 93% | [5]; [17] 82% | [5]; at 50.0 µM 79% | [6]; at 33.0 µM 71% | [6]; at 100.0 µM 86% | [8]; at 50.0 µM 76.3% | [8]; at 100.0 µM 88% | [9]; at 100.0 µM 82% | [10]; at 33.0 µM 82% | [10]; at 100.0 µM 90% | [11]; [17] 72% | [11]; at 50.0 µM 83.1% | [12]; at 33.0 µM 75% | [12]; at 100.0 µM 84%
inactive: [2]; at 1.2 µM 13% | [2]; at 3.7 µM 12% | [2]; at 11.0 µM 28% | [2]; at 33.0 µM 62% | [3]; at 1.2 µM 29% | [4]; at 1.2 µM 19% | [4]; at 3.7 µM 33% | [4]; [16] -5% | [5]; [16] 28% | [6]; at 1.2 µM 31% | [6]; at 3.7 µM 34% | [6]; at 11.0 µM 41% | [7]; [16] 0% | [7]; [17] 51% | [7]; at 50.0 µM 64.5% | [8]; at 1.2 µM 17% | [8]; at 3.7 µM 12% | [8]; [16] -9% | [8]; at 11.0 µM 28% | [8]; at 33.0 µM 69% | [8]; [17] 68% | [9]; at 1.2 µM -22% | [9]; at 3.7 µM -32% | [9]; at 11.0 µM -19% | [9]; at 33.0 µM 37% | [10]; at 1.2 µM 26% | [10]; at 3.7 µM 30% | [10]; at 11.0 µM 51% | [11]; [16] 2% | [12]; at 1.2 µM 25% | [12]; at 3.7 µM 34% | [12]; at 11.0 µM 46%

NC(N)=NS(=O)(=O)c1ccc(Nc2c3ccccc3nc3c(C(=O)NC(CO)(CO)CO)cccc23)cc1
inactive: [1]; at 1.2 µM 1% | [1]; at 3.7 µM 9% | [1]; at 11.0 µM 25% | [1]; at 33.0 µM 66% | [2]; at 1.2 µM -1% | [2]; at 3.7 µM 0% | [2]; at 11.0 µM 0% | [2]; at 33.0 µM -1% | [2]; at 100.0 µM 2% | [3]; at 1.2 µM 1% | [3]; at 3.7 µM 5% | [3]; at 11.0 µM 15% | [3]; at 33.0 µM 44% | [13]; at 1.2 µM 3% | [13]; at 3.7 µM 9% | [13]; [16] 6% | [13]; at 11.0 µM 27% | [13]; at 33.0 µM 64% | [4]; at 1.2 µM -1% | [4]; at 3.7 µM -1% | [4]; [16] 1% | [4]; at 11.0 µM 1% | [4]; at 33.0 µM 3% | [4]; [17] -13% | [4]; at 50.0 µM 8.65% | [4]; at 100.0 µM 13% | [14]; at 1.2 µM -1% | [14]; at 3.7 µM 3% | [14]; at 11.0 µM 3% | [14]; at 33.0 µM 3% | [14]; at 100.0 µM 10% | [5]; [16] 8% | [5]; [17] -3% | [5]; at 50.0 µM -20.5% | [6]; at 1.2 µM 2% | [6]; at 3.7 µM 2% | [6]; at 11.0 µM 4% | [6]; at 33.0 µM 1% | [6]; at 100.0 µM 1% | [7]; [16] 35% | [7]; [17] 3% | [7]; at 50.0 µM -9.45% | [8]; at 1.2 µM -1% | [8]; at 3.7 µM 2% | [8]; [16] -11% | [8]; at 11.0 µM 2% | [8]; at 33.0 µM 0% | [8]; [17] 15% | [8]; at 50.0 µM -5.3% | [8]; at 100.0 µM -2% | [9]; at 1.2 µM -1% | [9]; at 3.7 µM -2% | [9]; at 11.0 µM -1% | [9]; at 33.0 µM -1% | [9]; at 100.0 µM 4% | [15]; at 1.2 µM -1% | [15]; at 3.7 µM 0% | [15]; at 11.0 µM 0% | [15]; at 33.0 µM 0% | [15]; at 100.0 µM 5% | [10]; at 1.2 µM -1% | [10]; at 3.7 µM 1% | [10]; at 11.0 µM 2% | [10]; at 33.0 µM 2% | [10]; at 100.0 µM 8% | [11]; [16] 12% | [11]; [17] 12% | [11]; at 50.0 µM 15.7%
active: [1]; at 100.0 µM 91% | [3]; at 100.0 µM 85% | [13]; [17] 94% | [13]; at 50.0 µM 70.8% | [13]; at 100.0 µM 89%

Nc1cccc(-c2cc[cH-]c2)c1.[Fe+2].c1cc[cH-]c1
inactive: [1]; at 1.2 µM -2% | [1]; at 3.7 µM 6% | [1]; at 11.0 µM 15% | [1]; at 33.0 µM 39% | [2]; at 1.2 µM -1% | [2]; at 3.7 µM -3% | [2]; at 11.0 µM -3% | [2]; at 33.0 µM 2% | [2]; at 100.0 µM 50% | [3]; at 1.2 µM -1% | [3]; at 3.7 µM 9% | [3]; at 11.0 µM 21% | [3]; at 33.0 µM 20% | [13]; at 1.2 µM -3% | [13]; at 3.7 µM 3% | [13]; [16] -14% | [13]; at 11.0 µM 16% | [13]; at 33.0 µM 35% | [13]; [17] 15% | [13]; at 50.0 µM 35.5% | [4]; at 1.2 µM -2% | [4]; at 3.7 µM -3% | [4]; [16] -18% | [4]; at 11.0 µM -3% | [4]; at 33.0 µM 3% | [4]; [17] -10% | [4]; at 50.0 µM 38.5% | [14]; at 1.2 µM 0% | [14]; at 3.7 µM 6% | [14]; at 11.0 µM 14% | [14]; at 33.0 µM 25% | [5]; [16] -9% | [5]; [17] 7% | [5]; at 50.0 µM 31.4% | [6]; at 1.2 µM -11% | [6]; at 3.7 µM -5% | [6]; at 11.0 µM -6% | [6]; at 33.0 µM -1% | [6]; at 100.0 µM 64% | [7]; [16] -8% | [7]; [17] 9% | [7]; at 50.0 µM 17.6% | [8]; at 1.2 µM 6% | [8]; at 3.7 µM 6% | [8]; [16] 5% | [8]; at 11.0 µM 7% | [8]; at 33.0 µM 27% | [8]; [17] 68% | [8]; at 50.0 µM 58.2% | [9]; at 1.2 µM 6% | [9]; at 3.7 µM 4% | [9]; at 11.0 µM 9% | [9]; at 33.0 µM 3% | [15]; at 1.2 µM -3% | [15]; at 3.7 µM 2% | [15]; at 11.0 µM 8% | [15]; at 33.0 µM 23% | [10]; at 1.2 µM -10% | [10]; at 3.7 µM -30% | [10]; at 11.0 µM 11% | [10]; at 33.0 µM 54% | [11]; [16] -21% | [11]; [17] 39% | [11]; at 50.0 µM 55.5% | [12]; at 1.2 µM -4% | [12]; at 3.7 µM 7% | [12]; at 11.0 µM 26% | [12]; at 33.0 µM 50%
active: [1]; at 100.0 µM 95% | [3]; at 100.0 µM 76% | [13]; at 100.0 µM 96% | [4]; at 100.0 µM 79% | [14]; at 100.0 µM 96% | [8]; at 100.0 µM 86% | [9]; at 100.0 µM 95% | [15]; at 100.0 µM 96% | [10]; at 100.0 µM 99% | [12]; at 100.0 µM 97%

— PubChem BioAssay (NCI)
